Measurements reported in PubChem BioAssay (EPA / NIEHS).
Calls of active or inactive are those of the source. The calls were made as follows: active = hit-call score of the fitted dose curve at least 0.9, where 1 is the maximum; inactive = score below 0.9.

experiment: ATG_M_32_CIS: Attagene CIS-FACTORIAL HepG2 Assay for M32 Transcription Factor (Internal Marker) (AID 2282949); conditions: HepG2 Attagene cis-factorial M32 reporter, mRNA; actives raise or lower the signal;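 also: background control marker of the multiplexed CIS panel rather than a real target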
Method: ATG_CIS is a cell-based, multiplexed-readout assay that uses HepG2, a human liver cell line, with measurements taken at 24 hours after chemical dosing in a 24-well plate.ATG_M_32_CIS is one of 52 assay component(s) measured or calculated from the ATG_CIS assay. It is designed to make measurements of mRNA induction, a form of inducible reporter, as detected with fluorescence intensity signals by Reverse transcription polymerase chain reaction (RT-PCR) and Capillary electrophoresis technology.Data from the assay component ATG_M_32_CIS was analyzed into 1 assay endpoint. This assay endpoint, ATG_M_32_CIS, was analyzed with bidirectional fitting relative to DMSO as the negative control and baseline of activity. Using a type of inducible reporter, measures of mRNA for gain or loss-of-signal activity can be used to understand the background control at the transcription factor-level as they relate to the gene . Furthermore, this assay endpoint can be referred to as a secondary readout, because this assay has produced multiple assay endpoints where this one serves a background control function. To generalize the intended target to other relatable targets, this assay endpoint is annotated to the background measurement intended target family, where the subfamily is internal marker.
Human liver HepG2 cells are transiently transfected with multiple reporter transcription units (MRTUs) in 6-well plates using FuGene 6 reagent (Roche; 3 ml FuGene/1 mg DNA). The MRTU constructs are regulated by a cis-regulating element (promoter). […] A major difference between the CIS and TRANS system is that in CIS activities of endogenous TFs are measured, whereas the TRANS assay evaluates changes in activities of exogenous, chimeric NR-Gal4 proteins. […] At the end of 24 hour incubation, total RNA was isolated using TriZol reagent (Invitrogen). The isolated RNA is then reverse-transcribed using oligo(dT) primer and Mo-MLV reverse transcriptase (Invitrogen) with DNAse I (Ambion) treatment for 30 min. The one-tenth of the produced cDNA was amplified by PCR using Taq DNA polymerase (Invitrogen) and two reporter sequence-specific primers. The PCR products were fluorescently labeled by primer extension with 6-arboxyfluorescein (6-FAM) 5'-labeled reporter sequence-specific primer (2 min at 95 C, 20 s at 68 C and 10 min at 72 C) and these products were digested with 5U of HpaI (New England Biolabs) for 2h at 37 C. The fragments were purified using Qiaquick PCR columns (Qiagen), analyzed on an ABI 3130xL genetic analyzer (Applied Biosystems) with peak positions identified by using a set of X-rhodamine (ROX)-labeled MapMarker1000 molecular weight standards (BioVentures). The raw capillary electrophoresis data was processed using Attagraph software (Attagene).

| Compound | outcome |
| --- | --- |
| CCCCCCC(C)O (stereo not given) | inactive |
| O=C(O)c1cc2ccccc2cc1O | inactive |
| NC(=O)NC(N)=O | inactive |
| COc1cc(OC)c2ccc(=O)oc2c1 | inactive |
| CC(C)(O)C(=O)c1ccc(OCCO)cc1 | inactive |
| CCCC(O)C(CC)CO (stereo not given) | inactive |
| CC(O)COCC(C)O (stereo not given) | inactive |
| CC(=O)c1cccnc1 | inactive |
| CC(=O)c1ccc(C)cc1 | inactive |
| Nc1ccc(N)c([N+](=O)[O-])c1 | inactive |
| CC(=O)OC(C)(C)C | inactive |
| O=C1CCC(=O)N1 | inactive |
| CC(C)=CC(=O)O | inactive |
| CCCCCCCCCCCCS | inactive |
| OCCN1CCOCC1 | inactive |
| CCCCOCCOCCO | inactive |
| CC(=O)N(C)C | inactive |
| CC(=O)OC(C)(C)C1CC=C(C)CC1 (stereo not given) | inactive |
| CC(C)(CO)CO | inactive |
| CC(=O)c1ccc2ccccc2c1 | inactive |

| Compound | outcome |
| --- | --- |
| CCCCCCCCCCO[C@@H]1O[C@H](CO)[C@@H](O)[C@H](O)[C@H]1O | inactive |
| CC(=O)CCC(=O)O | inactive |
| [Cu+] | inactive |
| O=S1(=O)CC(Cl)(Cl)C(Cl)(Cl)C1 | inactive |
| CC1=CC[C@@H]2C[C@H]1C2(C)C | inactive |
| [Na+] | inactive |
| O=c1cc[nH]cc1 | inactive |
| CCC(CC)CO | inactive |
| C=CC(C)CCCC(C)(C)O (stereo not given) | inactive |
| CCCOC(=O)CC | inactive |
| Brc1cc(Br)cc(Br)c1 | inactive |
| C=C1CC[C@H]2O[C@]2(C)CC[C@@H]2[C@@H]1CC2(C)C | inactive |
| Nc1ccc(O)c(N)c1 | inactive |
| CCCCCCOc1ccc(O)cc1 | inactive |
| NNC(=O)OCc1ccccc1 | inactive |
| NC(N)=S | inactive |
| OC[C@H]1O[C@@H](O[C@H]2[C@H](O)[C@@H](O)[C@H](O)O[C@@H]2CO)[C@H](O)[C@@H](O)[C@H]1O | inactive |
| CC1(C)CC(N)CC(C)(CN)C1 (stereo not given) | inactive |
| CC(=O)Oc1c(C)c(C)c2c(c1C)CC[C@@](C)(CCC[C@H](C)CCC[C@H](C)CCCC(C)C)O2 | inactive |
| CC(=O)c1ccc(O)cc1 | inactive |
